The text below walks through data of PubChem BioAssay (EPA / NIEHS).

Holding throughout (details): mRNA level, 48 h; actives raise or lower the signal
Read-out in assay [1]: ABC Transporter (ABCC2), ABCC2 (gene 1244)
Kind of assay: LTEA_HepaRG_ABCC2: Life Technologies and Expression Analysis (LTEA) Assay for ABC Transporter (ABCC2) using HepaRG (AID 2283464). The method, boiled down: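 Endpoint is ABCC2 transcript level from qRT-PCR, normalized to three housekeeping genes and fitted bidirectionally relative to DMSO. Human HepaRG cells received test chemical for 48 h at up to 100 uM (8 points, half-log steps, 0.5% DMSO), duplicate wells.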

Read-out in assay [2]: Broad substrate specificity ATP-binding cassette transporter ABCG2 (Homo sapiens) (UniProt Q9UNQ0)
Kind of assay: LTEA_HepaRG_ABCG2: Life Technologies and Expression Analysis (LTEA) Assay for ABC Transporter (ABCG2) using HepaRG (AID 2283465). The method, boiled down: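 HepaRG, 48 h exposure, 8-pt half-log series from 100 uM, 0.5% DMSO vehicle, duplicates. Readout: ABCG2 transcript by qRT-PCR (Fluidigm array), housekeeping-normalized; bidirectional curve fit relative to DMSO baseline.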

Read-out in assay [3]: ATP-citrate lyase (ACLY), ACLY (gene 47)
Nature of the assay: LTEA_HepaRG_ACLY: Life Technologies and Expression Analysis (LTEA) Assay for ATP-citrate lyase (ACLY) using HepaRG (AID 2283466). An outline of the steps:
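qRT-PCR readout of ACLY transcript after 48 h chemical treatment of HepaRG cells; expression normalized to three housekeeping genes. Eight-point half-log series, highest 100 uM, 0.5% DMSO vehicle. Gain or loss fitted against DMSO baseline.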

Read-out in assay [4]: Peroxisomal acyl-coenzyme A oxidase 1 (ACOX1) gene, ACOX1 (gene 51)
Nature of the assay: LTEA_HepaRG_ACOX1: Life Technologies and Expression Analysis (LTEA) Assay for Peroxisomal acyl-coenzyme A oxidase 1 (ACOX1) gene using HepaRG (AID 2283467). The method, boiled down:
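HepaRG, 48 h chemical exposure, 8-pt half-log series from 100 uM top, 0.5% DMSO vehicle, duplicates. Readout: ACOX1 mRNA by Fluidigm qRT-PCR, housekeeping-normalized; bidirectional fit vs DMSO baseline.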

Read-out in assay [5]: Alkaline Phosphatase, Placental (ALPP) gene, ALPP (gene 250)
Kind of assay: LTEA_HepaRG_ALPP: Life Technologies and Expression Analysis (LTEA) Assay for Alkaline Phosphatase, Placental (ALPP) gene using HepaRG (AID 2283468). The method, boiled down: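 ALPP transcript level, measured by qRT-PCR and normalized to three housekeeping genes (ACTB, GAPDH, POLR2A), after 48 h dosing of differentiated HepaRG in serum-free induction medium. Top concentration 100 uM with half-log dilutions (8 points, 0.5% DMSO, duplicates); bidirectional fitting relative to DMSO.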

Read-out in assay [6]: Bcl-2 (BAD) gene, BAD (gene 572)
Nature of the assay: LTEA_HepaRG_BAD: Life Technologies and Expression Analysis (LTEA) Assay for Bcl-2 (BAD) gene using HepaRG (AID 2283469). The method, boiled down:
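HepaRG, 48 h exposure, 8-pt half-log curve from 100 uM in 0.5% DMSO, duplicates. Readout: TaqMan qRT-PCR for BAD mRNA, housekeeping-normalised (ACTB/GAPDH/POLR2A); gain or loss fitted against DMSO baseline.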

Read-out in assay [7]: Bcl-2 (BAX) gene, BAX (gene 581)
Kind of assay: LTEA_HepaRG_BAX: Life Technologies and Expression Analysis (LTEA) Assay for Bcl-2 (BAX) gene using HepaRG (AID 2283470). The method, boiled down: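 qRT-PCR read-out of BAX mRNA, normalized to three housekeeping genes, after 48 h chemical exposure of human HepaRG cells in serum-free induction medium; eight-point half-log series, top 100 uM, 0.5% DMSO vehicle; bidirectional fit versus DMSO.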

Read-out in assay [8]: adenosine kinase (ADK) gene, ADK (gene 132)
Nature of the assay: LTEA_HepaRG_ADK: Life Technologies and Expression Analysis (LTEA) Assay for adenosine kinase (ADK) gene using HepaRG (AID 2283471). The method, boiled down:
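Following 48 h exposure of HepaRG cells in 0.5% DMSO (top concentration 100 uM, duplicate wells), ADK mRNA induction or suppression was measured by qRT-PCR, normalised to ACTB/GAPDH/POLR2A, and fitted bidirectionally relative to vehicle.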

Read-out in assay [9]: Alpha-fetoprotein (AFP) gene, AFP (gene 174)
Nature of the assay: LTEA_HepaRG_AFP: Life Technologies and Expression Analysis (LTEA) Assay for Alpha-fetoprotein (AFP) gene using HepaRG (AID 2283472). The method, boiled down: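 qRT-PCR (Fluidigm TaqMan) readout of AFP transcript, normalized to three housekeeping genes, fitted bidirectionally against 0.5% DMSO baseline. HepaRG cells received chemicals for 48 h in serum-free induction medium, top concentration 100 uM, half-log steps.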

Read-out in assay [10]: BCL2L11 (gene 10018)
Nature of the assay: LTEA_HepaRG_BCL2L11: Life Technologies and Expression Analysis (LTEA) Assay for Bcl-2 (BCL2L11) gene using HepaRG (AID 2283473). An outline of the steps: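 BCL2L11 transcript levels are measured by Fluidigm qRT-PCR, normalized to three housekeeping genes. HepaRG cultures were plated 48 h, then treated 48 h with test chemical (top 100 uM, half-log, 0.5% DMSO vehicle); curves were fitted bidirectionally against DMSO.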

Read-out in assay [11]: Apolipoprotein A-V (APOA5) gene, APOA5 (gene 116519)
Nature of the assay: LTEA_HepaRG_APOA5: Life Technologies and Expression Analysis (LTEA) Assay for Apolipoprotein A-V (APOA5) gene using HepaRG (AID 2283474). An outline of the steps:
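APOA5 transcript levels were quantified by qRT-PCR, normalized to three housekeeping genes, after 48 h chemical treatment of HepaRG cells (8 points, 100 uM maximum, half-log steps, 0.5% DMSO). Curves fitted in both directions against vehicle.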

Read-out in assay [12]: Bcl-2 (BID) gene, BID (gene 637)
Nature of the assay: LTEA_HepaRG_BID: Life Technologies and Expression Analysis (LTEA) Assay for Bcl-2 (BID) gene using HepaRG (AID 2283476). An outline of the steps: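 HepaRG, 48 h exposure, 8-pt half-log series, top 100 uM, 0.5% DMSO vehicle, duplicates. Readout: BID mRNA by TaqMan qRT-PCR; housekeeping-normalized; bidirectional curve fit vs DMSO baseline.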

Read-out in assay [13]: Caspase-3 (Homo sapiens) (UniProt P42574)
Kind of assay: LTEA_HepaRG_CASP3: Life Technologies and Expression Analysis (LTEA) Assay for cysteine-aspartic acid protease (CASP3) using HepaRG (AID 2283477). An outline of the steps:
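Expression of CASP3 was quantified by TaqMan qRT-PCR against three housekeeping genes (ACTB, GAPDH, POLR2A), bidirectionally versus 0.5% DMSO. HepaRG cultures received compounds in duplicate, top 100 uM with half-log steps, for 48 h in serum-free induction medium.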

Read-out in assay [14]: Cytochrome P450 (CYP24A1), CYP24A1 (gene 1591)
Kind of assay: LTEA_HepaRG_CYP24A1: Life Technologies and Expression Analysis (LTEA) Assay for Cytochrome P450 (CYP24A1) using HepaRG (AID 2283478). An outline of the steps: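 mRNA of CYP24A1 quantified by TaqMan qRT-PCR (ACTB/GAPDH/POLR2A normalization) after 48 h chemical exposure of HepaRG cells, top concentration 100 uM, half-log steps, 0.5% DMSO vehicle, duplicates. Curves fitted bidirectionally against DMSO baseline.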

Read-out in assay [15]: Cytochrome P450 (CYP1A2), CYP1A2 (gene 1544)
Kind of assay: LTEA_HepaRG_CYP1A2: Life Technologies and Expression Analysis (LTEA) Assay for Cytochrome P450 (CYP1A2) using HepaRG (AID 2283479). The method, boiled down:
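CYP1A2 transcript measured by TaqMan qRT-PCR against three housekeeping genes after 48-hour chemical exposure of HepaRG cells. Eight-point half-log series topping at 100 uM in 0.5% DMSO, duplicates; gain or loss fitted relative to vehicle.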

Read-out in assay [16]: cysteine-aspartic acid protease (CASP8), CASP8 (gene 841)
Kind of assay: LTEA_HepaRG_CASP8: Life Technologies and Expression Analysis (LTEA) Assay for cysteine-aspartic acid protease (CASP8) using HepaRG (AID 2283480). An outline of the steps:
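qRT-PCR readout of CASP8 mRNA, normalized to three housekeeping genes, after 48 h chemical exposure of HepaRG cells; 8-point half-log series, top 100 uM, 0.5% DMSO vehicle. Bidirectional curve fitting against DMSO baseline.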

Read-out in assay [17]: Cytochrome P450 2C19 (Homo sapiens) (UniProt P33261)
Kind of assay: LTEA_HepaRG_CYP2C19: Life Technologies and Expression Analysis (LTEA) Assay for CYP2C19 using HepaRG (AID 2283482). The method, boiled down:
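CYP2C19 transcript levels by qRT-PCR, normalized to three housekeeping genes, in HepaRG cells after 48 h chemical exposure. Eight-point half-log series topping at 100 uM, 0.5% DMSO vehicle. Increases and decreases both fitted against DMSO.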

Read-out in assay [18]: CYP2C8 (gene 1558)
Kind of assay: LTEA_HepaRG_CYP2C8: Life Technologies and Expression Analysis (LTEA) Assay for CYP2C8 using HepaRG (AID 2283483). The method, boiled down:
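HepaRG (human liver line), 48 h chemical exposure, 8-pt half-log series from 100 uM, 0.5% DMSO vehicle. Readout: CYP2C8 transcript by qRT-PCR, housekeeping-normalized. Bidirectional fit vs DMSO baseline.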

Read-out in assay [19]: Apoptosis regulator Bcl-2 (Homo sapiens) (UniProt P10415)
Nature of the assay: LTEA_HepaRG_BCL2: Life Technologies and Expression Analysis (LTEA) Assay for Bcl-2 gene using HepaRG (AID 2283475). The method, boiled down:
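qRT-PCR read-out (Fluidigm TaqMan) of BCL2 transcript, normalised to three housekeeping genes, after 48 h chemical exposure of HepaRG cells; 8-point half-log series, top 100 uM, 0.5% DMSO vehicle. Gain or loss of signal fitted relative to DMSO baseline.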

Read-out in assay [20]: Cytochrome P450 (CYP2B6), CYP2B6 (gene 1555)
Kind of assay: LTEA_HepaRG_CYP2B6: Life Technologies and Expression Analysis (LTEA) Assay for Cytochrome P450 (CYP2B6) using HepaRG (AID 2283481). The method, boiled down:
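CYP2B6 transcript level quantified by qRT-PCR against three housekeeping genes, fitted bidirectionally relative to DMSO. HepaRG cultures received chemicals for 48 h, 8-point half-log series from 100 uM in 0.5% DMSO, duplicate wells, serum-free induction medium.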

Activity calls are given as the source filed them. Rule for the calls: active = hit-call score of the fitted dose curve at least 0.9, where 1 is the maximum; inactive = score below 0.9.

Sequence of Broad substrate specificity ATP-binding cassette transporter ABCG2 (Homo sapiens) (Q9UNQ0 whole entry, looked up): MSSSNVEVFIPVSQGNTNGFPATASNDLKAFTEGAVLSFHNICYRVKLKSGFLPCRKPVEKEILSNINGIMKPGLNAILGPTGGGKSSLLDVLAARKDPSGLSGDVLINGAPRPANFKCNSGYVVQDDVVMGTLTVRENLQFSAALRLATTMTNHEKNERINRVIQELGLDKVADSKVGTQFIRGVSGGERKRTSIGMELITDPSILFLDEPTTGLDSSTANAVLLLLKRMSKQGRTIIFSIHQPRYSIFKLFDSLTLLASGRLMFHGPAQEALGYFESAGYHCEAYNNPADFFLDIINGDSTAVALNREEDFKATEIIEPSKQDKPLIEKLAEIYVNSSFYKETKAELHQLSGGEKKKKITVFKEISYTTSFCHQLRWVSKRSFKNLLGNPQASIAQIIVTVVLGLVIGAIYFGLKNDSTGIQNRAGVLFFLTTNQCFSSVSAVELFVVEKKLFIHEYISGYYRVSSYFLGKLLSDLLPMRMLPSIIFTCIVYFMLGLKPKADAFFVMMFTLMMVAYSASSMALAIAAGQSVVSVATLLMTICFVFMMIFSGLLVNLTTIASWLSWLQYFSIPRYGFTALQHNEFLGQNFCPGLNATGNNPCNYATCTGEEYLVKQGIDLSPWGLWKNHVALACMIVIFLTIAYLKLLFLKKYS
Sequence of Cytochrome P450 2C19 (Homo sapiens) (P33261 whole entry, looked up): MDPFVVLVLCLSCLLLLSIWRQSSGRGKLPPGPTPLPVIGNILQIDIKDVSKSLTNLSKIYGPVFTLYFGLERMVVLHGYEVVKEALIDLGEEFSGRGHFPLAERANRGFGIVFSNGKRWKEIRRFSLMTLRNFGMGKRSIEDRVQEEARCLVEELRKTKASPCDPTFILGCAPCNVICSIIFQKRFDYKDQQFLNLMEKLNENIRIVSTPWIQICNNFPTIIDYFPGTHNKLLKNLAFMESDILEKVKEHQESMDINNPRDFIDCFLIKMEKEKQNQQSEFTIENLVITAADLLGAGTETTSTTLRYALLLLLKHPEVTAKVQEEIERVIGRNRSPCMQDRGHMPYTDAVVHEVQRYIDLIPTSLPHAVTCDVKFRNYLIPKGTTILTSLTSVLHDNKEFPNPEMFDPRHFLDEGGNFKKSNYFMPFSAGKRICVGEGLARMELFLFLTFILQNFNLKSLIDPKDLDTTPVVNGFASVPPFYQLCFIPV
Sequence of Caspase-3 (Homo sapiens) (P42574 whole entry, looked up): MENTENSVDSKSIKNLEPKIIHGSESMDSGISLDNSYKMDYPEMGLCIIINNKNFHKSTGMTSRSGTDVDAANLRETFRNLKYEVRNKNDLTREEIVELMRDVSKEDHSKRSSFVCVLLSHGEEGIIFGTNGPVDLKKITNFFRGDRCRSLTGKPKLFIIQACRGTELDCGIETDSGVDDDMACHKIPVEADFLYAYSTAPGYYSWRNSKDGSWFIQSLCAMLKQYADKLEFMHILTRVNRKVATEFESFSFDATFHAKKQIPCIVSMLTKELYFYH
Sequence of Apoptosis regulator Bcl-2 (Homo sapiens) (P10415 whole entry, looked up): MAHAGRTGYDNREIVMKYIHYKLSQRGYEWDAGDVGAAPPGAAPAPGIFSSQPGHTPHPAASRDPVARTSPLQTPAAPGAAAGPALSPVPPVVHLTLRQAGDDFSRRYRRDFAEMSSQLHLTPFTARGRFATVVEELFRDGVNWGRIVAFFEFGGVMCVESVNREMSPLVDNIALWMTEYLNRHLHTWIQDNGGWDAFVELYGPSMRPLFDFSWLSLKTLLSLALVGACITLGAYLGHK

On to `CCCCCOC(=O)c1ccccc1C(=O)OCCCCC`, for which the compound was called inactive in [1], in assay [2], in assay [3], in [4], in assay [5] and in [6]. The call in assay [7], in assay [8], in assay [9], in assay [10], in assay [11] and in [12] was inactive. Moreover, the call in [13], in assay [14], in assay [15], in assay [16], in assay [17] and in assay [18] was inactive.
Regarding `CC(C)(C)OOC(=O)c1ccccc1`, the result in assay [1], in [2], in assay [3], in assay [4], in [5] and in assay [6] was inactive. Moreover, the compound was called inactive in assay [7], in assay [8], in assay [9], in assay [10], in [11] and in [12]. In addition, the outcome in assay [13], in [15], in assay [16], in assay [17] and in [18] was inactive.
For the compound `CCN(CC)CCO`, the compound was classed as inactive in [1], in assay [2], in [3], in assay [4], in assay [5] and in [7]. For the same compound, the result in assay [8], in assay [9], in [10], in [11], in assay [19] and in assay [12] was inactive. For the same compound, the outcome in [13], in assay [14], in assay [15], in [16], in [20] and in assay [17] was inactive. For the same compound, the result in [18] was inactive.
Turning to `O=P(OCCCl)(OCCCl)OCCCl`, the call in assay [1], in [2], in assay [3], in assay [4], in assay [5] and in [8] was inactive. The compound was classed as inactive in [9], in assay [10], in [11], in assay [19], in assay [12] and in assay [13]. The compound was classed as inactive in [15], in assay [16], in assay [17] and in assay [18]. The values for the AC50 in assay [7] and in assay [20] were 9.92 µM (active) and 10.2 µM (active), respectively.
As for `c1ccc(C2CO2)cc1` (stereo unspecified), the compound was called inactive in assay [1], in [2], in [3], in assay [4], in assay [5] and in assay [7]. Moreover, the call in assay [8], in [9], in assay [10], in assay [11], in assay [19] and in assay [12] was inactive. The compound was classed as inactive in assay [13], in assay [15], in assay [16], in assay [20], in [17] and in assay [18].
With `C[N+](C)(C)CC1CO1` (stereo unspecified), the compound was called inactive in [1], in assay [2], in [3], in [4], in [5] and in [6]. Moreover, the call in [7], in [8], in assay [9], in assay [10], in [11] and in assay [12] was inactive. The compound was called inactive in assay [13], in assay [15], in [16], in assay [20], in assay [17] and in assay [18].
For `CC(C)(O)c1cnn2c(-c3ccc(F)c(-c4c(F)cccc4C#N)c3)cnc2n1`, the AC50 is 0.304 µM (active) in [1]; 0.00316 µM (active) in assay [4]; 12.7 µM (active) in assay [9]; 29.7 µM (active) in [15]; 0.705 µM (active) in [20]; 0.365 µM (active) in [17]. Besides, the result in assay [2], in assay [3], in assay [5], in assay [7], in assay [8] and in assay [10] was inactive. For the same compound, the compound was called inactive in [11], in assay [19], in assay [12], in [13], in assay [16] and in assay [18].

By AC50 is commonly meant the concentration giving half of the maximal activity seen.
